Measurements reported in PubChem BioAssay AID1159580 (chemical genetic matrix, 2015).
The campaign covered roughly 5,500 compounds. About 2,000 (36%) were called active. Roughly 18% stayed inconclusive and do not appear here. No stated cut-off is given here; in the data, active means normalized growth mostly below about 0.91 (no sharp cut-off); inconclusive means no clear call, values can overlap the other calls; inactive means mostly above about 0.92. The list shows a part of the results.

Assay: chemical genetic growth profiling, strain panel (AID 1159580);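 further: tested at 20 µM; growth read once vehicle control cultures reached saturation at 30 °C; 1 = growth at the plate median or of vehicle wells; lower values mean less growth of the strain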
Details: growth OD
[1] = S. cerevisiae deletion strains, locus YDL101C, strain DUN1, active compounds read low
[2] = S. cerevisiae deletion strains, locus YHR030C, strain SLT2, active compounds read low
[3] = S. cerevisiae deletion strains, locus YJL095W, strain BCK1, active compounds read low
[4] = S. cerevisiae deletion strains, locus YOR061W, strain CKA2, active compounds read low

Measured: normalized growth

O=C(Nc1ccc(F)cc1F)c1cc(Cl)ccc1O
inactive: S. cerevisiae deletion strains, locus YAR019C, strain CDC15, active compounds read low 0.935 | S. cerevisiae deletion strains, locus YBL105C, strain PKC1, active compounds read low 0.933 | S. cerevisiae deletion strains, locus YBR135W, strain CKS1, active compounds read low 0.943 | S. cerevisiae deletion strains, locus YBR136W, strain MEC1, active compounds read low 0.94 | S. cerevisiae deletion strains, locus YBR160W, strain CDC28, active compounds read low 0.945 | S. cerevisiae deletion strains, locus YDL017W, strain CDC7, active compounds read low 0.935 | S. cerevisiae deletion strains, locus YDL028C, strain MPS1, active compounds read low 0.937 | [1] 0.979 | S. cerevisiae deletion strains, locus YDL108W, strain KIN28, active compounds read low 0.936 | S. cerevisiae deletion strains, locus YDL132W, strain cdc53, active compounds read low 0.97 | S. cerevisiae deletion strains, locus YDL214C, strain PRR2, active compounds read low 0.876 | S. cerevisiae deletion strains, locus YDR052C, strain DBF4, active compounds read low 0.926 | S. cerevisiae deletion strains, locus YDR054C, strain cdc34, active compounds read low 0.928 | S. cerevisiae deletion strains, locus YDR226W, strain ADK1, active compounds read low 0.931 | S. cerevisiae deletion strains, locus YDR477W, strain SNF1, active compounds read low 0.947 | S. cerevisiae deletion strains, locus YER123W, strain YCK3, active compounds read low 0.864 | S. cerevisiae deletion strains, locus YER133W, strain GLC7, active compounds read low 0.9 | S. cerevisiae deletion strains, locus YFL009W, strain cdc4, active compounds read low 0.923 | S. cerevisiae deletion strains, locus YFL029C, strain CAK1, active compounds read low 0.941 | S. cerevisiae deletion strains, locus YFR003C, strain YPI1, active compounds read low 0.929 | S. cerevisiae deletion strains, locus YFR019W, strain FAB1, active compounds read low 0.933 | S. cerevisiae deletion strains, locus YFR028C, strain CDC14, active compounds read low 0.925 | S. cerevisiae deletion strains, locus YGR040W, strain KSS1, active compounds read low 0.952 | S. cerevisiae deletion strains, locus YGR052W, strain FMP48, active compounds read low 1 | S. cerevisiae deletion strains, locus YGR092W, strain DBF2, active compounds read low 0.683 | [2] 0.927 | S. cerevisiae deletion strains, locus YHR079C, strain IRE1, active compounds read low 0.845 | S. cerevisiae deletion strains, locus YHR082C, strain KSP1, active compounds read low 0.989 | S. cerevisiae deletion strains, locus YHR205W, strain SCH9, active compounds read low 0.694 | S. cerevisiae deletion strains, locus YIL147C, strain SLN1, active compounds read low 0.938 | [3] 0.877 | S. cerevisiae deletion strains, locus YJL128C, strain PBS2, active compounds read low 0.918 | S. cerevisiae deletion strains, locus YJL157C, strain FAR1, active compounds read low 0.827 | S. cerevisiae deletion strains, locus YJR016C, strain ILV3, active compounds read low 0.939 | S. cerevisiae deletion strains, locus YJR066W, strain TOR1 (second series), active compounds read low 0.952 | S. cerevisiae deletion strains, locus YJR066W, strain TOR1, active compounds read low 1.03 | S. cerevisiae deletion strains, locus YKL048C, strain ELM1, active compounds read low 0.935 | S. cerevisiae deletion strains, locus YKL067W, strain YNK1, active compounds read low 0.884 | S. cerevisiae deletion strains, locus YKL101W, strain HSL1, active compounds read low 0.961 | S. cerevisiae deletion strains, locus YKL193C, strain SDS22, active compounds read low 0.941 | S. cerevisiae deletion strains, locus YKL203C, strain TOR2, active compounds read low 1.03 | S. cerevisiae deletion strains, locus YLR113W, strain HOG1, active compounds read low 0.98 | S. cerevisiae deletion strains, locus YLR133W, strain CKI1, active compounds read low 0.889 | S. cerevisiae deletion strains, locus YLR403W, strain SFP1, active compounds read low 0.708 | S. cerevisiae deletion strains, locus YML070W, strain DAK1, active compounds read low 0.936 | S. cerevisiae deletion strains, locus YMR001C, strain CDC5, active compounds read low 0.94 | S. cerevisiae deletion strains, locus YMR205C, strain PFK2 (second series), active compounds read low 0.901 | S. cerevisiae deletion strains, locus YMR277W, strain FCP1, active compounds read low 0.952 | S. cerevisiae deletion strains, locus YNL006W, strain LST8, active compounds read low 0.938 | S. cerevisiae deletion strains, locus YNL020C, strain ARK1, active compounds read low 0.84 | S. cerevisiae deletion strains, locus YNL161W, strain CBK1, active compounds read low 0.934 | S. cerevisiae deletion strains, locus YNL183C, strain NPR1, active compounds read low 1.02 | S. cerevisiae deletion strains, locus YNL207W, strain RIO2, active compounds read low 0.944 | S. cerevisiae deletion strains, locus YNL222W, strain SSU72, active compounds read low 0.939 | S. cerevisiae deletion strains, locus YNL307C, strain MCK1 (second series), active compounds read low 0.857 | S. cerevisiae deletion strains, locus YOL078W, strain AVO1, active compounds read low 0.939 | S. cerevisiae deletion strains, locus YOL136C, strain PFK27, active compounds read low 0.909 | [4] 0.89 | S. cerevisiae deletion strains, locus YOR119C, strain RIO1, active compounds read low 1.01 | S. cerevisiae deletion strains, locus YOR231W, strain MKK1, active compounds read low 0.996 | S. cerevisiae deletion strains, locus YOR329C, strain SCD5, active compounds read low 0.939 | S. cerevisiae deletion strains, locus YPL031C, strain PHO85, active compounds read low 0.928 | S. cerevisiae deletion strains, locus YPL153C, strain RAD53, active compounds read low 0.922 | S. cerevisiae deletion strains, locus YPL204W, strain HRR25, active compounds read low 0.915 | S. cerevisiae deletion strains, locus YPL209C, strain IPL1, active compounds read low 0.937 | S. cerevisiae deletion strains, locus YPL256C, strain CLN2, active compounds read low 0.927 | S. cerevisiae deletion strains, locus YPR025C, strain CCL1, active compounds read low 0.945 | S. cerevisiae deletion strains, locus YPR106W, strain ISR1, active compounds read low 0.94 | S. cerevisiae deletion strains, locus YPR111W, strain DBF20, active compounds read low 0.947 | S. cerevisiae deletion strains, strain NNK1, active compounds read low 0.965 | S. cerevisiae deletion strains, strain TSCII, active compounds read low 0.934

COP(=O)(NC(C)=O)SC (configuration not stated)
inactive: S. cerevisiae deletion strains, locus YAL013W, strain DEP1, active compounds read low 1.01 | S. cerevisiae deletion strains, locus YBR021W, strain FUR4, active compounds read low 1 | S. cerevisiae deletion strains, locus YBR229C, strain ROT2, active compounds read low 1.01 | S. cerevisiae deletion strains, locus YCL029C, strain bik1, active compounds read low 1 | S. cerevisiae deletion strains, locus YDL035C, strain GPR1, active compounds read low 1.01 | S. cerevisiae deletion strains, locus YDL074C, strain BRE1, active compounds read low 1.04 | [1] 1.01 | S. cerevisiae deletion strains, locus YDL134C, strain PPH21, active compounds read low 1.01 | S. cerevisiae deletion strains, locus YDL185W, strain tfp1, active compounds read low 1 | S. cerevisiae deletion strains, locus YDL192W, strain arf1, active compounds read low 0.996 | S. cerevisiae deletion strains, locus YDR101C, strain arx1, active compounds read low 1 | S. cerevisiae deletion strains, locus YDR150W, strain NUM1, active compounds read low 0.997 | S. cerevisiae deletion strains, locus YDR162C, strain NBP2, active compounds read low 1.04 | S. cerevisiae deletion strains, locus YDR318W, strain mcm21, active compounds read low 0.996 | S. cerevisiae deletion strains, locus YDR388W, active compounds read low 0.983 | S. cerevisiae deletion strains, locus YDR502C, strain sam2, active compounds read low 0.996 | S. cerevisiae deletion strains, locus YEL061C, strain CIN8, active compounds read low 1 | S. cerevisiae deletion strains, locus YER110C, active compounds read low 0.994 | S. cerevisiae deletion strains, locus YER155C, strain BEM2, active compounds read low 1.01 | S. cerevisiae deletion strains, locus YER167W, strain BCK2, active compounds read low 0.989 | S. cerevisiae deletion strains, locus YGL078C, strain dbp3, active compounds read low 0.994 | S. cerevisiae deletion strains, locus YGL086W, strain mad1, active compounds read low 0.994 | S. cerevisiae deletion strains, locus YGL248W, strain PDE1, active compounds read low 1 | S. cerevisiae deletion strains, locus YGR078C, strain PAC10, active compounds read low 1.04 | S. cerevisiae deletion strains, locus YGR135W, strain pre9, active compounds read low 1 | S. cerevisiae deletion strains, locus YGR229C, strain SMI1, active compounds read low 1.04 | S. cerevisiae deletion strains, locus YGR252W, strain gcn5, active compounds read low 0.976 | [2] 1.01 | S. cerevisiae deletion strains, locus YHR079C, strain IRE1 (second series), active compounds read low 0.998 | S. cerevisiae deletion strains, locus YHR094C, strain hxt1, active compounds read low 0.991 | S. cerevisiae deletion strains, locus YHR129C, strain ARP1, active compounds read low 1.01 | S. cerevisiae deletion strains, locus YHR200W, strain rpn10, active compounds read low 1 | S. cerevisiae deletion strains, locus YIL066C, strain RNR3, active compounds read low 1.04 | S. cerevisiae deletion strains, locus YIL073C, strain SPO22, active compounds read low 1.03 | S. cerevisiae deletion strains, locus YIL125W, strain kgd1, active compounds read low 0.997 | S. cerevisiae deletion strains, locus YIR030C, strain dcg1, active compounds read low 1 | [3] 1.01 | S. cerevisiae deletion strains, locus YJL134W, strain LCB3, active compounds read low 1 | S. cerevisiae deletion strains, locus YJL168C, strain set2, active compounds read low 0.989 | S. cerevisiae deletion strains, locus YJL187C, strain SWE1 (second series), active compounds read low 1.01 | S. cerevisiae deletion strains, locus YJR043C, strain POL32, active compounds read low 1.02 | S. cerevisiae deletion strains, locus YJR075W, strain HOC1, active compounds read low 1.03 | S. cerevisiae deletion strains, locus YKL009W, strain mrt4, active compounds read low 1.01 | S. cerevisiae deletion strains, locus YKL068W, active compounds read low 1.01 | S. cerevisiae deletion strains, locus YKL085W, strain MDH1 (second series), active compounds read low 0.997 | S. cerevisiae deletion strains, locus YKL085W, strain MDH1, active compounds read low 0.997 | S. cerevisiae deletion strains, locus YKL190W, strain CNB1, active compounds read low 1.03 | S. cerevisiae deletion strains, locus YKR001C, strain vps1, active compounds read low 0.996 | S. cerevisiae deletion strains, locus YLR039C, strain RIC1, active compounds read low 1.05 | S. cerevisiae deletion strains, locus YLR058C, strain SHM2, active compounds read low 1.01 | S. cerevisiae deletion strains, locus YLR102C, strain apc9, active compounds read low 0.994 | S. cerevisiae deletion strains, locus YLR262C, strain YPT6, active compounds read low 1.02 | S. cerevisiae deletion strains, locus YLR268W, strain sec22, active compounds read low 0.999 | S. cerevisiae deletion strains, locus YLR330W, strain CHS5, active compounds read low 1.01 | S. cerevisiae deletion strains, locus YLR342W, strain FKS1 (second series), active compounds read low 1.01 | S. cerevisiae deletion strains, locus YLR371W, strain rom2, active compounds read low 1 | S. cerevisiae deletion strains, locus YLR418C, strain cdc73, active compounds read low 0.998 | S. cerevisiae deletion strains, locus YML016C, strain PPZ1, active compounds read low 1.01 | S. cerevisiae deletion strains, locus YML032C, strain rad52, active compounds read low 0.999 | S. cerevisiae deletion strains, locus YML124C, strain tub3, active compounds read low 0.997 | S. cerevisiae deletion strains, locus YMR078C, strain ctf18, active compounds read low 0.995 | S. cerevisiae deletion strains, locus YMR223W, strain ubp8, active compounds read low 1 | S. cerevisiae deletion strains, locus YMR263W, strain SAP30, active compounds read low 1.04 | S. cerevisiae deletion strains, locus YMR307W, strain GAS1, active compounds read low 1.05 | S. cerevisiae deletion strains, locus YNL067W, strain RPL9B, active compounds read low 1.03 | S. cerevisiae deletion strains, locus YNL128W, strain TEP1, active compounds read low 1.01 | S. cerevisiae deletion strains, locus YNL153C, strain GIM3, active compounds read low 1.02 | S. cerevisiae deletion strains, locus YNL233W, strain BNI4, active compounds read low 1.01 | S. cerevisiae deletion strains, locus YNL250W, strain rad50, active compounds read low 0.986 | S. cerevisiae deletion strains, locus YNL271C, strain bni1, active compounds read low 0.993 | S. cerevisiae deletion strains, locus YNL298W, strain CLA4, active compounds read low 0.995 | S. cerevisiae deletion strains, locus YNL307C, strain MCK1, active compounds read low 0.995 | S. cerevisiae deletion strains, locus YNL322C, strain KRE1, active compounds read low 1.01 | S. cerevisiae deletion strains, locus YNR052C, strain pop2, active compounds read low 0.998 | S. cerevisiae deletion strains, locus YOL006C, strain TOP1, active compounds read low 1.05 | S. cerevisiae deletion strains, locus YOL012C, strain htz1 0.88 | S. cerevisiae deletion strains, locus YOL147C, strain pex11, active compounds read low 0.988 | [4] 1.01 | S. cerevisiae deletion strains, locus YOR069W, strain VPS5, active compounds read low 1.01 | S. cerevisiae deletion strains, locus YOR136W, strain idh2, active compounds read low 1 | S. cerevisiae deletion strains, locus YOR144C, strain elg1, active compounds read low 0.995 | S. cerevisiae deletion strains, locus YOR184W, strain ser1, active compounds read low 1.01 | S. cerevisiae deletion strains, locus YOR316C, strain cot1, active compounds read low 0.999 | S. cerevisiae deletion strains, locus YPL055C, strain LGE1, active compounds read low 1.09 | S. cerevisiae deletion strains, locus YPL241C, strain CIN2, active compounds read low 1.01 | S. cerevisiae deletion strains, locus YPR119W, strain clb2, active compounds read low 0.993 | S. cerevisiae deletion strains, locus YPR141C, strain kar3, active compounds read low 0.994 | S. cerevisiae deletion strains, locus YPR163C, strain tif3, active compounds read low 0.998 | S. cerevisiae deletion strains, locus YPR167C, strain met16, active compounds read low 0.997 | S. cerevisiae deletion strains, strain wtn01, active compounds read low 0.993 | S. cerevisiae strains, strain wild type, active compounds read low 1.01
